Measured values as given in PubChem BioAssay AID2283134 (EPA ToxCast).
Results filed as inconclusive are left out. Calls of active or inactive are those of the source. Rule for the calls: active = hit-call score of the fitted dose curve at least 0.9, where 1 is the maximum; inconclusive = response in the unintended direction; inactive = score below 0.9.

target: human Checkpoint Kinase 1 (CHK1), CHEK1 (gene 1111) (UniProt O14757); assay: NVS_ENZ_hCHK1: NovaScreen (NVS) Enzymatic Assay for human Checkpoint Kinase 1 (CHK1)
Experimental: NVS_ENZ_hCHK1 is a biochemical, single-readout assay that uses extracted gene-proteins in a cell-free assay. Measurements were taken 1 hour after chemical dosing in a 96-well plate.NVS_ENZ_hCHK1 is one of one assay component(s) measured or calculated from the NVS_ENZ_hCHK1 assay. It is designed to make measurements of enzyme activity, a form of enzyme reporter, as detected with fluorescence intensity signals by Fluorescence and electrophoretic mobility shift technology.Data from the assay component NVS_ENZ_hCHK1 was analyzed into 1 assay endpoint. This assay endpoint, NVS_ENZ_hCHK1, was analyzed in the positive analysis fitting direction relative to DMSO as the negative control and baseline of activity. Using a type of enzyme reporter, loss-of-signal activity can be used to understand changes in the enzymatic activity as they relate to the gene CHEK1. Furthermore, this assay endpoint can be referred to as a primary readout, because this assay has produced multiple assay endpoints where this one serves a enzymatic activity function. To generalize the intended target to other relatable targets, this assay endpoint is annotated to the kinase intended target family, where the subfamily is serine/threonine kinase. […]

Chain of human Checkpoint Kinase 1 (CHK1), CHEK1 (gene 1111) (O14757 whole entry, looked up): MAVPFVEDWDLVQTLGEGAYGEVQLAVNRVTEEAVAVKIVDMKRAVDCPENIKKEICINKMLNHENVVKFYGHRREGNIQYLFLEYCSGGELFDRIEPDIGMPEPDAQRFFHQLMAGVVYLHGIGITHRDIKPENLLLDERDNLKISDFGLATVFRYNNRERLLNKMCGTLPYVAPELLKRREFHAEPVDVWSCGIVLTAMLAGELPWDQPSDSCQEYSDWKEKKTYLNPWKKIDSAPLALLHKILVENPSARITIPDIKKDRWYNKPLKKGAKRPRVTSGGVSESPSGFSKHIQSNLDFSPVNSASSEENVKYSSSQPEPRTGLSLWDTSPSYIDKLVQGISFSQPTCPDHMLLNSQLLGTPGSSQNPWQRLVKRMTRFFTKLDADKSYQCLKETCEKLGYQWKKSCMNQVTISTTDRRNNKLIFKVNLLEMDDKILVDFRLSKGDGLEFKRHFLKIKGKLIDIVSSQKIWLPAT

SMILES | outcome
N#Cc1c(Cl)c(Cl)c(Cl)c(C#N)c1Cl | inactive
